Data as given in PubChem BioAssay (NCATS).
Results filed as inconclusive are left out. Unmarked numbers belong to inactive results. Active and inactive are the calls of the source. The call rests on the fitted dose curve; in most records, active means well fitted inhibition curve with a large enough effect; inconclusive means small, poorly fitted or top-dose-only effect; inactive means no such curve, though single readings can be large or run the other way.

Assay: qHTS for Inhibitors of the Aldehyde Dehydrogenase Family (ALDH1A2, ALDH1A3, ALDH2, ALDH3A1) (AID 2061307); further: nearly all actives have a fitted effect of over 50% in size; on Potency: test system not described further here
Settings: ALDH inhibition qHTS; series mostly up to 50.3 µM; activity change, negative = inhibition: at the top concentration
On the % scale 0 is the no-effect control and ±100 the full control effect; potency means the concentration at half of the fitted maximal effect.

| SMILES | activity change, negative = inhibition | Potency |
| --- | --- | --- |
| CCN(CC)CCOCCOC(=O)C(CC)(CC)c1ccccc1 | 25.6% | – |
| CC(C)c1ccccc1-c1ncc(F)c(NCc2ccc(-c3cccnc3)cc2)n1 | – | 14.1 µM (active) |
| COc1ccc(CCC(=O)c2c(O)cc(O[C@@H]3O[C@H](CO)[C@@H](O)[C@H](O)[C@H]3O[C@@H]3O[C@@H](C)[C@H](O)[C@@H](O)[C@H]3O)cc2O)cc1O | -22.1% | – |
| Oc1cc(Nc2ccccc2)cc2cccnc12 | 0% | – |
| C[C@H]1CO[C@@H]2Cn3cc(C(=O)NCc4ccc(F)cc4F)c(=O)c(O)c3C(=O)N12 | 1.07% | – |
| Cc1cc(C)n2ncc(C(=O)Nc3ccc4c(c3)OCO4)c2n1 | -18.8% | – |
| CCN1CCN(c2ccc(Nc3ccc(-c4ccc(C(N)=O)cc4)n4ncnc34)cc2)CC1 | 29% | – |
| C[C@@H](N)C(=O)Nc1ccc(Cl)cc1C(=O)c1ccc[nH]1 | 2.06% | – |
| O=C(NCc1cccs1)c1nc(-c2ccc(F)cc2)c2ccccn12 | -34.2% [at 34.4 µM] | – |
| COc1nc2ccc(Br)cc2cc1[C@@H](c1ccccc1)[C@@](O)(CCN(C)C)c1cccc2ccccc12 | – | 0.896 µM (active) |
| C=C(C(=O)OC)C1CCC2(C)C(O[C@@H]3O[C@H](CO)[C@@H](O)[C@H](O)[C@H]3O)CC(=O)C(C)C2C1O (some centres undefined) | -18.4% [at 34.4 µM] | – |
| FC(F)(F)c1ccccc1-c1nc(NCc2ccc(-c3cccnc3)cc2)c2ccccc2n1 | -7.17% | – |
| Oc1cc(Nc2cccnc2)cc2cccnc12 | 0% | – |
| O=C(Nc1ccccc1Cl)c1cnc2ccc(C3CCNCC3)cn12 | 15.8% | – |
| Nc1ccc(S(=O)(=O)N2CCN(S(=O)(=O)c3c(F)cccc3F)CC2)cc1 | 2.64% | – |
| CCN1CCN(C(=O)N[C@@H](C(=O)N[C@@H]2C(=O)N3[C@@H]2SC(C)(C)[C@@H]3C(=O)O)c2ccccc2)C(=O)C1=O | 3.65% | – |
| Nc1ncnc2c1ncn2[C@@H]1O[C@H](CN[S+](=O)([O-])NC(=O)c2cccc(-c3noc(-c4ccccc4F)n3)c2)[C@@H](O)[C@H]1O | – | 1.2 µM (active) |
| Cc1cc2occ(CN(C)CCN(C)Cc3cn(-c4cccc(C(F)(F)F)c4)c4ccccc34)c(=O)c2cc1C | 357% | – |
| Cc1nc2ccc(Nc3nc(Nc4c(C)cc(C=CC#N)cc4C)nc4nc[nH]c34)cc2s1 | – | 10.1 µM (active) |
| CC(C)C[C@H]1C(=O)N2CCC[C@H]2[C@]2(O)O[C@](NC(=O)[C@@H]3C=C4c5cccc6[nH]c(Br)c(c56)C[C@H]4N(C)C3)(C(C)C)C(=O)N12 | -7.66% | – |
| Cc1ccc(-c2cnc(N3CCC(C(N)=O)CC3)s2)cc1 | – | 10.1 µM (active) |
| COc1cc(CNc2ncnc3ccc(-c4c(C)noc4C)cc23)cc(OC)c1OC | -19.9% | – |
| COc1ccc(-c2nc3ccccc3s2)cc1 | – | 1.7 µM (active) |
| COc1ccc(O)c(C2Nc3ccccc3C(=O)N2Cc2ccccc2)c1 (centres undefined) | – | 12.7 µM (active) |
